The results in this text go back to PubChem BioAssay (NCI).

This is part of a sample that, as a whole, favours compounds with a hit. Of some 83,000 tested, about 20% had one in any assay.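 Cell lines were cultured in 96-well plates, exposed to a single compound concentration, and assessed for percent growth 48 hours later.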 Unmarked numbers belong to inactive results. Active and inactive are the calls of the source. How the source made its calls: active means growth percent below 10; inactive means the rest.

Some test systems named below: NCI-H23 lung; NCI-H226 lung; NCI-H322M lung; HOP-62 NSCLC; NCI-H460 lung; HOP-92 NSCLC; NCI-H522 lung; A549/ATCC NSCLC; 786-0 renal; COLO 205 colon; DU-145 prostate; K-562 leukemia; MALME-3M melanoma; MDA-MB-231 breast; RXF 393 renal; SF-268 CNS; SF-295 CNS; UACC-257 melanoma; M14 melanoma.
Experiment in all cases: NCI-60 one-dose screen, 48 h (100 = growth as untreated, 0 = no growth, -100 = all killed)
Common to all, as to conditions: 10 µM unless noted

`COc1ccc(-c2c(C)noc2-c2ccc(O)cc2O)cc1`: the growth is 81.4% with NCI-H23 lung; 101% in the assay on NCI-H226 lung; 94% in the assay on NCI-H322M lung; 118% with HOP-62 NSCLC; 54.3% in the assay with NCI-H460 lung; 104% in the assay with HOP-92 NSCLC. In addition, the growth is 69.5% in the assay with NCI-H522 lung; 75.3% in the assay on A549/ATCC NSCLC; 97.9% in the assay on 786-0 renal; 121% in the assay with COLO 205 colon; 64.4% in the assay with DU-145 prostate; 39.6% in the assay with K-562 leukemia. For the same compound, the growth in the assay with MALME-3M melanoma is 103%; in the assay with MDA-MB-231 breast, 108%; in the assay with RXF 393 renal it was 90.7%; with SF-268 CNS, 82%; in the assay with SF-295 CNS, 97.6%; in the assay with UACC-257 melanoma, 111%. Besides, the growth with M14 melanoma is 103%.
Regarding `C/C(=C(/c1ccc(O)cc1)c1ccc(OCCN(C)C)cc1)c1ccccc1`, the growth was 81.9% in the assay on NCI-H23 lung; 89.4% in the assay on NCI-H226 lung; 77% with NCI-H322M lung; 79.8% in the assay with HOP-62 NSCLC; 93.7% in the assay on NCI-H460 lung; 54.9% with HOP-92 NSCLC. In addition, the growth in the assay on NCI-H522 lung is 71.8%; in the assay on A549/ATCC NSCLC, 72.4%; in the assay on 786-0 renal, 89.5%; in the assay on COLO 205 colon it was 63.8%; with DU-145 prostate, 98.1%; with K-562 leukemia it was 36.6%. In addition, the growth was 79.9% in the assay with MALME-3M melanoma; 85.2% in the assay on MDA-MB-231 breast; 69.3% in the assay with RXF 393 renal; 83.3% in the assay with SF-268 CNS; 98.1% in the assay with SF-295 CNS; 78.1% with UACC-257 melanoma. The growth in the assay on M14 melanoma was 65.1%.
In the case of `Cc1ccc(S(=O)(=O)n2cc(-c3csc(-c4cn(C)c5ncccc45)n3)c3ccccc32)cc1`, the growth was 68.1% in the assay on NCI-H23 lung; 77.6% in the assay on NCI-H226 lung; 79.5% in the assay on NCI-H322M lung; 51.8% in the assay on HOP-62 NSCLC; 30.3% with NCI-H460 lung; 35.8% with HOP-92 NSCLC. For the same compound, the growth is 45.6% in the assay on NCI-H522 lung; 41.5% with A549/ATCC NSCLC; 77.9% with 786-0 renal; 43.6% in the assay with COLO 205 colon; 78.3% with DU-145 prostate; 26.7% with K-562 leukemia. Further, the growth is 68.5% in the assay on MALME-3M melanoma; 42.6% in the assay with MDA-MB-231 breast; 74.3% in the assay with RXF 393 renal; 74.1% in the assay with SF-268 CNS; 41.9% with SF-295 CNS; 70.8% in the assay with UACC-257 melanoma. Besides, the growth with M14 melanoma was 34.2%.
`CCCCCCCCCCCCCC(=O)C(C)N` (stereo not drawn): the growth with NCI-H23 lung is 51.6%; with NCI-H226 lung, 87.9%; in the assay with NCI-H322M lung, 53.5%; with HOP-62 NSCLC, 22.3%; in the assay on NCI-H460 lung, 4.75% (active); in the assay on HOP-92 NSCLC it was 8.22% (active). The growth with NCI-H522 lung is 0.193% (active); in the assay on A549/ATCC NSCLC it was 51.6%; in the assay with 786-0 renal, 71.3%; with COLO 205 colon it was 15.9%; with DU-145 prostate, 7.93% (active); in the assay on K-562 leukemia, -44.3% (active). Besides, the growth in the assay with MALME-3M melanoma was 77.8%; with MDA-MB-231 breast, -54.1% (active); in the assay with RXF 393 renal, 28%; in the assay on SF-268 CNS, 37.7%; in the assay on SF-295 CNS, 56.3%; with UACC-257 melanoma, 91.6%. Further, the growth in the assay with M14 melanoma is 63.7%.
As to `CCn1cc2c(cc1=O)-c1nc3ccccc3c3ccnc(c13)C2=O`, the growth was 27.6% with NCI-H23 lung; 63.1% in the assay with NCI-H226 lung; 76.3% with NCI-H322M lung; 11.9% in the assay on HOP-62 NSCLC; 2.86% (active) in the assay on NCI-H460 lung; 56.6% in the assay with HOP-92 NSCLC. Besides, the growth in the assay with NCI-H522 lung was 39%; in the assay with A549/ATCC NSCLC, 29%; in the assay with 786-0 renal, 69.1%; in the assay on COLO 205 colon it was 60.8%; in the assay with DU-145 prostate, 36.6%; in the assay on K-562 leukemia, 50.6%. In addition, the growth with MALME-3M melanoma is 90.1%; in the assay with MDA-MB-231 breast, 75.1%; with RXF 393 renal it was 63.5%; in the assay with SF-268 CNS, 54.3%; with SF-295 CNS, 29.9%; with UACC-257 melanoma, 74.2%. Besides, the growth in the assay on M14 melanoma was 28.9%.
Take `COc1ccc(CN2C(=O)/C(=C\c3cc(OC)c(OC)c(OC)c3)c3cc(OC)ccc32)cc1`: the growth with NCI-H23 lung was -44% (active); with NCI-H226 lung, -21.1% (active); in the assay on NCI-H322M lung, 8.29% (active); in the assay on HOP-62 NSCLC, 17.1%; in the assay on NCI-H460 lung, -42.2% (active); with HOP-92 NSCLC, 37.6%. Further, the growth is -70.1% (active) in the assay on NCI-H522 lung; 3.05% (active) in the assay on A549/ATCC NSCLC; 9.78% (active) in the assay on 786-0 renal; -46.3% (active) in the assay with COLO 205 colon; 7.67% (active) in the assay with DU-145 prostate; 1.94% (active) in the assay on K-562 leukemia. Further, the growth with MALME-3M melanoma is 36.4%; with MDA-MB-231 breast it was 11.1%; in the assay with RXF 393 renal, -53% (active); in the assay on SF-268 CNS, 7.98% (active); with SF-295 CNS, 39.7%; in the assay with UACC-257 melanoma, 25.7%. For the same compound, the growth with M14 melanoma is -28% (active).
Turning to `COc1cc2nc3cc([N+](=O)[O-])ccc3c(NCCCNCC(C)(C)O)c2cc1OC`, the growth with NCI-H23 lung was -47.4% (active); with NCI-H226 lung it was -37.6% (active); in the assay on NCI-H322M lung, -24.8% (active); with HOP-62 NSCLC it was -53.3% (active); in the assay on NCI-H460 lung, -48.5% (active); in the assay with HOP-92 NSCLC it was -53.9% (active). Further, the growth is -56.7% (active) in the assay with NCI-H522 lung; -30.9% (active) in the assay on A549/ATCC NSCLC; -61.6% (active) in the assay on 786-0 renal; -81.2% (active) in the assay on COLO 205 colon; -34.3% (active) in the assay on DU-145 prostate; 0.851% (active) in the assay on K-562 leukemia. The growth in the assay on MALME-3M melanoma was -81.8% (active); with MDA-MB-231 breast, -62.5% (active); in the assay on RXF 393 renal it was -81.9% (active); in the assay with SF-268 CNS, -57.4% (active); with SF-295 CNS, -41.2% (active); with UACC-257 melanoma it was -64.2% (active). In the assay on M14 melanoma, the growth was -77.3% (active).
